# Yp Topo-I inh: Y. pestis Topo-I inhibition via cleavage products; Y. pestis Topo-I cleavage product accumulation, plate reader; activity, % at 10 µM; 0.064% of 360,000 active; AID 504884; in the data active = activity above about 50%, passing the limit was not always enough
# TcdB GH inh: inhibitors of Clostridioides difficile toxin B glycohydrolase | P18177 | TcdB glycohydrolase enzymatic assay, plate reader | inhibition, % at 9.99 µM | 0.24% of 350,000 active; in the data active = inhibition above about 10%
# PrP 5UTR inh: inhibition of PrP 5' UTR reporter expression; cell-based PrP 5' UTR mRNA reporter, plate reader; inhibition, % (test concentration not listed); 0.35% of 340,000 active; in the data active = inhibition above about 52%; also: 0 = median of the neutral control wells
# Mtb UGM inh: blocks M. tuberculosis UGM enzyme | P9WIQ1 | purified UGM, fluorescence polarization probe displacement | inhibition, % at 10 µM | 0.06% of 320,000 active | AID 504406; in the data active = inhibition above about 10%, passing the limit was not always enough
# Vc quorum ag: inducers of Vibrio cholerae quorum light production without autoinducers | 0.16% of 350,000 active | AID 588436 | activation, % at 18.7 µM | V. cholerae BH1578 lux reporter, luminescence, 6 h; in the data active = activation mostly above about 9.7%, no sharp cut-off
# An asterisk follows results filed as active; i = inactive; . = not tested or not shown; ! = a repeat was not active. In the library only some 0.65% were active in any assay of this set; here they are far more common.
SMILES,Yp Topo-I inh,TcdB GH inh,PrP 5UTR inh,Mtb UGM inh,Vc quorum ag
C[C@H]1CC[C@@H]2[C@@H](C)[C@H]3[C@H](C[C@H]4[C@@H]5CC=C6C[C@@H](O[C@@H]7O[C@H](CO)[C@H](O)[C@H](O[C@@H]8O[C@H](CO)[C@@H](O)[C@H](O)[C@H]8O)[C@H]7O[C@@H]7O[C@@H](C)[C@H](O)[C@@H](O)[C@H]7O)CC[C@]6(C)[C@H]5CC[C@]34C)N2C1,6,-1,-51,-1,-1
CC(=O)Nc1cc2nn(-c3ccccc3)nc2cc1Cl,7,.,-111,3,i
COc1cccc(S(=O)(=O)N[C@H]2CC[C@H](CC(=O)NCc3ccncc3)O[C@@H]2CO)c1,.,0,.,.,.
O=C(C[C@@H]1CC[C@H]2[C@@H](COC[C@@H](O)CN2Cc2cccc(C(F)(F)F)c2)O1)NCCc1ccccc1,.,-6,.,.,.
Cc1ccc(C)c2nc(Cl)c(C3NC(=O)c4ccccc4N3)cc12 (stereo not given),5,10*,-3,2,i
COc1ccc(-c2nc(N)ncc2-c2ccccc2OC)c(O)c1,-2,13*,-8,-1,i
Cc1ccc(NS(=O)(=O)c2ccc(C)c(NC(=S)NCCN3CCOCC3)c2)c(C)c1,-12,16*,-16,2,i
Cc1ccccc1S(=O)(=O)N1CCCc2nc(C)c(C)cc21,.,11*,.,.,.
COc1cccc(Oc2ccc3nnc(C(F)(F)F)n3n2)c1,6,11*,-11,-1,i
O=C(C[C@H]1C[C@H]2c3cc(NC(=O)c4ccc5c(c4)OCO5)ccc3O[C@H]2[C@H](CO)O1)NCc1cccc(F)c1,.,14*,.,.,.
Fc1ccc(SCCc2ccccn2)cc1,50*!,0,-22,0,7
O=C(O)c1cccc(NC(=S)N/N=C/c2ccccc2OCc2ccc(Br)cc2)c1,7,0,-22,2,i
O=C(OCCN1C(=O)c2cccc3c(N4CCOCC4)ccc(c23)C1=O)c1ccc(Cl)cc1Cl,18,.,9,23*,0
Cc1cscc1-c1nc(NCC2CC2)nc2ccsc12,7,11*,.,.,5
COc1ccc(CN(C)C[C@H]2OCCCC[C@@H](C)Oc3ccc(NC(=O)CCCN(C)C)cc3C(=O)N([C@@H](C)CO)C[C@H]2C)cc1,.,0,.,.,.
Cc1ccc(S(=O)(=O)N2CCCC2C(=O)Nc2ccc(O)cc2)cc1 (stereo not given),9,10*,-20,-2,-1
O=C(C[C@H]1C[C@@H]2c3cc(NS(=O)(=O)c4ccccc4)ccc3O[C@@H]2[C@H](CO)O1)N1CCCCC1,.,-1,.,.,.
Nc1nnc(-c2ccccc2F)s1,1,-1,-18,3,0
Cc1oc2ccc(NS(=O)(=O)c3ccc(F)cc3)cc2c1C(=O)O,-1,1,-16,3,0
COc1cccc(-n2ccnc2SCC(=O)NCc2ccccc2)c1,1,.,-24,2,25*
CCCCCCC(=O)Oc1cccc(C2=CC(=O)CC(C)(C)C2=O)c1,55*,2,.,.,2
Cc1nnc(NC(=O)COc2ccc3c(C)cc(=O)oc3c2)s1,7,.,-4,3,-1
CNC(=O)C[C@H]1CC[C@@H]2[C@H](COc3ccc(NC(=O)c4ccc(OC)cc4)cc3C(=O)N2C)O1,.,17*,.,.,.
CC(=O)N1[C@H](C(=O)N[C@@H](C)c2ccccc2)[C@@H](CO)[C@@H]2Cn3c(cccc3=O)[C@@H]21,.,-5,.,.,.
COc1ccccc1N(CCC#N)C(=O)CSc1nnc2ccccn12,8,-3,-4,2,1
SMILES,Yp Topo-I inh,TcdB GH inh,PrP 5UTR inh,Mtb UGM inh,Vc quorum ag
CC1CCN(S(=O)(=O)c2ccc3c(c2)c(=O)c(C(=O)NCc2ccco2)cn3C)CC1,10,.,-5,-1,0
COC(=O)N/N=C/c1cccs1,4,4,-18,1,0
O=C1c2cccc3c(N4CCCCC4)ccc(c23)C(=O)N1CCO,19,.,-35,30*,-4
Cc1ccc2c(C)c3ccc4ccccc4c3c[n+]2c1,-33,11*,-19,.,.
O=[N+]([O-])c1nn(-c2ccc3c(c2)OCCO3)n(O)c1=Nc1ccc(Cl)cc1,1,1,14,3,i
Cc1cc(C2=NNC(=NC3CCCCC3)SC2)c(C)n1-c1c(C)n(C)n(-c2ccccc2)c1=O,-4,2,-29,-1,0
Cc1noc(C)c1S(=O)(=O)N(C)C[C@@H]1OCCCC[C@H](C)Oc2ccc(NS(=O)(=O)c3cccs3)cc2C(=O)N([C@@H](C)CO)C[C@H]1C,.,0,.,.,.
Cc1cc(C(=O)COC(=O)Cc2n[nH]c(=O)c3ccccc23)c(C)n1-c1cccc(C(F)(F)F)c1,67*,.,-9,-1,-1
CCCNC(=O)N[C@@H]1C=C[C@H](CC(=O)N2CCN(C)CC2)O[C@H]1CO,.,-3,.,.,.
COc1cc(OC)nc(NC(=O)CS(=O)(=O)c2ccccc2)n1,-1,.,-21,1,33*
COc1ccc(NC(=O)CN(C)C(=O)CSc2nc3ccccc3s2)cc1,8,1,11,0,20*
Cc1nn(C)cc1-c1n[nH]c(=S)n1-c1ccc(F)cc1,5,10*,-14,4,0
CCOC(=O)c1[nH]nc(-c2cc(CC)c(O)cc2O)c1-c1cscn1,-3,15*,-6,2,0

# Screens from PubChem BioAssay.
